The structures appear in SMILES notation. The campaign covered roughly 16,000 compounds. About 5,700 (36%) were called active. Inconclusive results (about 24%) are left out. The list shows a part of the results. A number with no mark means an inactive call. Calls follow the shape of the dose curve; as a rule, active = well fitted curve in the direction sought with a large enough effect; inconclusive = small, poorly fitted or top-dose-only effect, or effect the other way; inactive = no such curve, though single readings can be large or run the other way.

Drawing on PubChem BioAssay AID1851 (National Center for Advancing Translational Sciences (NCATS), 2009), this text covers activity, negative = inhibition and AC50 for 65 compounds.
% is scaled to controls: 0 for no effect and ±100 for the full control effect.

For this experiment, the target named is Cytochrome P450 1A2 (Homo sapiens) (UniProt P05177). In words: Cytochrome panel assay with activity outcomes. The conditions noted are these: recombinant CYP, pro-luciferin dealkylation, luminescence, p450-cyp1a2; series mostly up to 57.1 µM.
Chain of Cytochrome P450 1A2 (Homo sapiens) (P05177 whole entry, looked up): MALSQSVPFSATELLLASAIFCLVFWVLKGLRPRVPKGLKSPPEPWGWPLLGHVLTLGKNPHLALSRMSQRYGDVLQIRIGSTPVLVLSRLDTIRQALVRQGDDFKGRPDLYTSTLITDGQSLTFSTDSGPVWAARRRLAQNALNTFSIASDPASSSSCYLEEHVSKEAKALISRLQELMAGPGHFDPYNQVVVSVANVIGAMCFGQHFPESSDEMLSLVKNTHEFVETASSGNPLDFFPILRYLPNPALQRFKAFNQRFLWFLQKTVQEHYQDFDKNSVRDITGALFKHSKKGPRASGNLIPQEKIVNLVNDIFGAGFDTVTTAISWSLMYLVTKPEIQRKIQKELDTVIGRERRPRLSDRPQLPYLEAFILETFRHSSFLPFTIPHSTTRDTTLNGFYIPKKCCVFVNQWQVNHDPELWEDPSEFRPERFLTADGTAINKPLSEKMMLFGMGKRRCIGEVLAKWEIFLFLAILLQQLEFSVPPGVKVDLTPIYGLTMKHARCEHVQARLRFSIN
`Cc1cc2c(nc1C)CCCCN2C[C@H](C)O/N=C\[C@@H](C)[C@H](OCc1ccccc1)C(C)C`: the activity, negative = inhibition is -17.4% [at 11.4 µM].
As a reminder, the AC50 is the concentration giving half of the maximal activity seen. Regarding `CCOC(=O)c1sc2nc(CC(=O)OC)nc(NCc3ccc(F)cc3)c2c1C`, the AC50 was 14.1 µM (active).
The same measure, in the same setting: the result for `Clc1ccc(/C=N/Nc2nnc(-c3ncc[nH]3)c3ccccc23)cc1` reads 0.2 µM (active); that for `O=C(c1cc(C(F)(F)F)cc(C(F)(F)F)c1)N1CCC[C@@]2(CCN(c3ccccc3)C2)C1`, “inactive”; that for `COc1cccc(-c2cc(NCc3ccccc3OC)ncn2)c1`, 1.26 µM (active).
In the case of `O=C1C[C@@H](O)[C@@H](O)[C@@H]2[C@H]3C(=O)N(c4ccc(F)cc4F)C(=O)[C@@H]3CC[C@H]12`, the activity, negative = inhibition is 8.95% [at 11.4 µM].
In the case of `Cc1ccc(C2C(C(=O)c3ccco3)=C(O)C(=O)N2c2nnc(C)s2)cc1` (stereo not given), the AC50 entry was “inactive”.
Regarding `COC(=O)[C@H](C)NC(=O)C/C=C\[C@@H](C)[C@H]1C=C[C@H](O)[C@@H](CO)O1`, the activity, negative = inhibition is -5.17% [at 11.4 µM].
In the case of `COc1ccc(-n2c(CNC(=O)c3cc(OC)c(OC)c(OC)c3)n[nH]c2=S)cc1`, the AC50 result was “inactive”.
Same read-out and setting: with `CCCCCCN1Cc2ccccc2C1` the figure was 12.6 µM (active); with `O=C(/C=C/c1ccc(Cl)cc1)Nc1ccc(N2CCCCC2)cc1`, “inactive”; with `CC(=O)NCCNc1ncncc1-c1ccccc1CN(C)C`, 25.1 µM (active).
Still for that read-out and setting: with `COc1cc(NC(=O)COC(=O)c2nc3nc(C)cc(C)n3n2)cc(OC)c1` the figure was 14.1 µM (active).
Turning to `CS(=O)(=O)N(Cc1cc2ccccc2[nH]c1=O)C1CCCCC1`, the AC50 result was “inactive”.
Consider `Cc1ccc(CNC(=O)C2CC(c3ccccc3[N+](=O)[O-])=NO2)cc1` (stereo not given), for which the half-maximal activity concentration (AC50) is 5.01 µM (active).
Same read-out and setting: the result for `CCCCOc1ccc(-c2nnn(CC(=O)c3c[nH]c4ccccc34)n2)cc1` reads “inactive”.
On the same count and under the same terms, with `CCOC(=O)N1CCN(C(=O)c2cnc3n(c2=O)CCS3)CC1` the entry was “inactive”; with `O=C(NC1(C(F)(F)F)C(=O)Nc2c1c(=O)[nH]c(=O)n2-c1ccc(F)cc1)c1cccnc1` (stereo not given), “inactive”.
For the compound `C[C@@H](c1ccccc1)N1C(=O)[C@H]2[C@H]3[C@H](O)[C@H](O)C/C(=N/OC[C@@H](O)COCc4ccco4)[C@@H]3CC[C@@H]2C1=O`, the activity, negative = inhibition is -14.6% [at 11.4 µM].
On to `CS/C(N)=N/N=C/c1ccc([N+](=O)[O-])cc1`, for which the concentration at half-maximal activity (AC50) is 14.1 µM (active).
The same measure, in the same setting: the result for `CCOc1cc(/C=N/NC(=O)CN2CCCCC2)ccc1OCc1ccccc1` reads “inactive”.
Same read-out and setting: with `O=C(c1ccco1)N1CCC2(CC1)CCN(c1cccc(-c3ccccc3)c1)CC2` the figure was 15.8 µM (active).
Same read-out and setting: with `COc1cc2c(cc1OC)[C@H](c1ccccc1)CN(C)CC2` the entry was “inactive”.
On to `CC(=O)N1CCC[C@@]2(CCN(Cc3ccccc3)C2)C1`, for which the AC50 entry is “inactive”.
The same measure, in the same setting: with `Cc1c(CCO)c(=O)n(C)n1C(=O)c1ccc(F)cc1` the entry was “inactive”; with `C[C@H](NCCc1ccc(O)cc1)[C@@H](O)c1ccc(O)cc1`, “inactive”; with `CC(=O)N1CCC2(CC1)CN(C(c1ccccc1)c1ccccc1)C2`, “inactive”.
On the same count and under the same terms, with `C#CCSc1n[nH]c(-c2ccco2)n1` the figure was 2 µM (active).
On to `CC(=C\C(=O)O)/C(=C/c1ccccc1)C(=O)O`, for which the AC50 result is “inactive”.
With `Cc1ccc(NC(=S)Nc2ccc(Br)cc2)cc1`, the AC50 is 3.55 µM (active).
The same measure, in the same setting: the result for `NCCSCCc1ccccc1` reads 5.01 µM (active).
Consider `O=S(=O)(c1ccccc1)N1CCC2(CC1)CN(c1ncccn1)C2`, for which the AC50 result was “inactive”.
As for `O=C(COc1ccc(Cl)cc1Cl)N/N=C/CCc1ccccc1`, the AC50 was 1 µM (active).
As to `N#C/C(=N\O)c1nc(-c2ccccc2)cs1`, the AC50 was 6.31 µM (active).
On the same count and under the same terms, the result for `O=C1CC(N2CCN(C(c3ccccc3)c3ccccc3)CC2)C(=O)N1Cc1ccc(N2CCCC2=O)cc1` (stereo not given) reads “inactive”.
The same measure, in the same setting: the result for `CCOC(=O)c1sc(NS(=O)(=O)c2ccccc2)nc1C` reads “inactive”.
Same read-out and setting: the result for `CC(Sc1nnc(Cc2cccs2)n1C1CCCCC1)C(N)=O` (stereo not given) reads “inactive”; that for `N=C1SCC(=O)N1c1nc(-c2ccccc2)cs1`, 1.41 µM (active).
On to `CC(=O)N[C@@H](C(=O)O)C(C)(C)SN=O`, for which the AC50 result was “inactive”.
In the case of `CC(C)Nc1nc(Oc2ccc(Cl)cc2)cc(C(F)(F)F)n1`, the concentration at half-maximal activity (AC50) is 2 µM (active).
For `COc1ccccc1CNc1ncnc2ccc(-c3cccnc3)cc12`, the half-maximal activity concentration (AC50) was 0.316 µM (active).
The same measure, in the same setting: the result for `CO[C@]1(NC(=O)[C@H](C(=O)O)c2ccc(O)cc2)C(=O)N2C(C(=O)O)=C(CSc3nnnn3C)CO[C@H]21` reads “inactive”; that for `Cc1ccc(S(N)(=O)=O)cc1NC(=O)/C=C/c1cccs1`, 12.6 µM (active).
On the same count and under the same terms, the result for `O=C(CSc1ccc(Cl)cc1)Nc1ccc(N2CCN(C(=O)c3ccc(Cl)cc3)CC2)cc1` reads “inactive”.
Same read-out and setting: the result for `Cc1nnc(-c2cccc(Br)c2)c2cn(-c3ccc(Br)cc3)nc12` reads 0.891 µM (active); that for `Cc1noc(C)c1C(=O)N1CCC2(CCN(Cc3nccs3)CC2)CC1`, 12.6 µM (active); that for `CC1CCN(C(=O)C2CCN(S(=O)(=O)c3cccc4nonc34)CC2)CC1`, “inactive”.
For `O=C(NNC(=O)c1ccccc1O)c1ccc(Cl)cc1`, the AC50 entry is “inactive”.
Same read-out and setting: the result for `CCSc1ccc2c(c1)N(CCCN1CCN(C)CC1)c1ccccc1S2` reads 0.316 µM (active); that for `Cc1ccc(S(=O)(=O)NCc2ccccc2)cc1`, 0.501 µM (active); that for `COc1ccc(NC(=O)CC#N)cc1OC`, 15.8 µM (active).
On the same count and under the same terms, the result for `FC(F)(F)c1ccccc1-c1cncnc1NCCc1cnc[nH]1` reads 6.31 µM (active); that for `O=C(CSc1nc2ccccc2c2ccccc12)c1ccccc1`, 0.251 µM (active); that for `O=C(COC(=O)c1cccc(S(=O)(=O)N2CCN(c3ccccc3)CC2)c1)NCc1ccco1`, “inactive”.
Consider `O=C(O)Cc1cccnc1`, for which the activity, negative = inhibition is -13.8% [at 11.4 µM].
With `O=C(O)/C(=C\c1ccccc1)c1ccccc1`, the activity, negative = inhibition is -20.8% [at 11.4 µM].
`COCC(=O)N1CCC2(CC1)CN(C(=O)Nc1cccc(F)c1)C2`: the AC50 entry was “inactive”.
As to `Cc1c(C)c(C)c(CC2(C)CSC2)c(CC2(C)CSC2)c1C`, the activity, negative = inhibition was -16.1% [at 11.4 µM].
Consider `COC(=O)CCC(=O)Nc1cccc(C(=O)Nc2cccc(Cl)c2)c1`, for which the AC50 is 4.47 µM (active).
The same measure, in the same setting: the result for `O=C(COc1ccc2ccccc2c1)N1CCN(C(=O)c2cccnc2)CC1` reads “inactive”; that for `Nc1cc(=O)[nH]c(SCC(=O)Nc2ccc(S(=O)(=O)N3CCOCC3)cc2)n1`, “inactive”.
Same read-out and setting: the result for `CCC1(O)c2ccccc2-c2ncccc21` (stereo not given) reads 14.1 µM (active).
As for `CCOC(=O)c1c(-c2ccc(C)o2)csc1NC(=S)NC(=O)N(C)C`, the AC50 is 1.58 µM (active).
On to `Cn1c([N+](=O)[O-])cnc1COC(N)=O`, for which the AC50 entry was “inactive”.
On to `COCCNC(=O)c1cc(-c2cccc(OC)c2)on1`, for which the AC50 was 12.6 µM (active).
